# Screening data (PubChem BioAssay)
# SW480 rerep = induces DNA re-replication in SW480 colon adenocarcinoma cells; SW480 DNA re-replication, Hoechst DNA content imaging, 48 h; 340,000 compounds, 1.8% hits; Potency, µM (series often up to 46.1 µM), for the others: at the top dose re-replication activation, actives largely listed as activators; also: potency is read from the fitted curve at half-maximal effect; % of control where 0% means no effect; nearly all actives have a fitted effect of over 55% in size
#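 DNA re-replication was detected as more nuclei of elevated Hoechst intensity after 48 hr exposure to compound (23 nL pinned per well of 250 cells).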
# KB-V1 MDR tox = KB-V1 MDR subline cytotoxicity; KB-V1 MDR cells viability, CellTiter-Glo, 72 h; Potency, µM (top dose mostly 46.1 µM), actives largely listed as cytotoxic; 400,000 compounds, 3.4% hits; AID 1347076; also: potency is read from the fitted curve at half-maximal effect; % is scaled to controls: 0 for no effect and ±100 for the full control effect; nearly all actives have a fitted effect of over 60% in size
#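 Cytotoxicity toward P-gp-expressing KB-V1 cells was determined as loss of CellTiter-Glo luminescence after 72 h at 37 degrees C. Compounds were tested in quantitative HTS format across a concentration range, with curves fitted to normalized data.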
# KB-3-1 cytotox = kills parental KB-3-1 adenocarcinoma cells. KB-3-1 viability, CellTiter-Glo ATP luminescence, 72 h. Potency, µM (titrated, usually from 46.1 µM), actives largely listed as cytotoxic. 400,000 compounds, 1.4% hits. AID 1347075; also: potency is read from the fitted curve at half-maximal effect; % is scaled to controls: 0 for no effect and ±100 for the full control effect; nearly all actives have a fitted effect of over 60% in size
#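 KB-3-1 cells, DMEM (no phenol red) + 10% FBS; compound by pin transfer, 72 h, 37 °C. Readout: CellTiter-Glo luminescence after 10 min. Data normalized, curve-fitted.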
# MCF10A rereplic = DNA re-replication induction in MCF 10a cells | MCF 10A DNA re-replication, Hoechst nuclear intensity, 48 h | 350,000 compounds, 2.9% hits | AID 624296 | Potency, µM (series often up to 46.1 µM), for the others: top-dose activity, positive = re-replication, actives largely listed as activators; also: potency is read from the fitted curve at half-maximal effect; % of control where 0% means no effect; nearly all actives have a fitted effect of over 50% in size
# IL-1B inflam inh = blocks inflammasome-driven IL-1 beta release | THP-1 LPS/ATP IL-1B secretion, AlphaLISA, 16 h; hits give low values | activity change, % at 57.5 µM | 360,000 compounds, 4.7% hits; in the data active = activity change below about -50%; inconclusive = mostly about -30% to -49%; also: % is scaled to controls: 0 for no effect and ±100 for the full control effect
#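 THP-1 cells pretreated 1 hr with compounds (up to 57.5 uM final), then stimulated with LPS (250 ng/mL final) plus ATP (1.25 mM final); secreted IL-1B measured by AlphaLISA after 16 hr, decreased signal indicating inhibition.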
# Numbers without * were called inactive; i = inactive; ? = inconclusive; / = no result shown; [ ] = remark or other dose. Shown are actives, neighbours in structure and some others; about 9.9% of the full set was active somewhere. Unless noted, calls follow the shape of the dose curve; as a rule, active = well fitted curve in the direction sought with a large enough effect; inconclusive = small, poorly fitted or top-dose-only effect, or another doubt; inactive = no such curve, though single readings can be large; an effect the other way counts as inactive or inconclusive.
SMILES,SW480 rerep,KB-V1 MDR tox,KB-3-1 cytotox,MCF10A rereplic,IL-1B inflam inh
Cc1ccccc1-n1c(SCC(=O)NC2CC2)nc2ccccc2c1=O,/,i,i,/,-20.9
Cc1ccc(CN(Cc2ccc(C)o2)C(=S)NCC(=O)O)cc1,-5.9%,i,i,-5.5%,-0.3
Cc1ccc(C(C)(C)C)cc1S(=O)(=O)Nc1nc2ccccc2nc1Cl,-12.5%,i,i,26.0%,-14.2
Cc1cc(C)c(NC(=O)CSc2nc3ccccc3nc2N2CCCCC2)c(C)c1,/,?,i,/,/
O=S(Cc1ccccc1)CC(O)(c1ccc(Cl)cc1)c1ccc(Cl)cc1 (stereo not given),?,20.6µM*,?,?,-59.3*
O=C(/C=C/c1c(Cl)cccc1Cl)Nc1ccncc1,-4.4%,i,?,14.2%,-59.9*
O=C(O)/C=C/C(=O)Nc1ccc(OC(F)(F)F)cc1Br,-3.7%,i,i,4.9%,-18.1
COc1ccc(CCC(=O)NC2CCCN(Cc3ccc(Cl)cc3)C2)cc1OC (stereo not given),-2.1%,i,i,9.4%,4.8
COc1ccc(C(=O)C2CCCN(Cc3cccn3-c3ccc(Cl)cn3)C2)c(OC)c1 (stereo not given),17.2%,11.6µM*,?,19.3%,/
O=S(=O)(c1ccc(N2CCC(c3ccc(Cl)cc3)=N2)cc1)N(CCO)CCO,0.581µM*,i,i,?,?
CCc1nc(SCC(=O)c2ccc3c(c2)OCCO3)c2ccccc2n1,?,?,?,?,-63.0*
C[C@H]1CN([C@@H](C)CO)C(=O)Cc2cc(NC(=O)CCC(F)(F)F)ccc2O[C@H]1CN(C)Cc1ccc(C(F)(F)F)cc1,0.9%[9.22 µM],?,?,?,-68.7*
CCCc1nc(SCC(=O)NC2CCCC2)c2ccccc2n1,-15.8%,i,i,?,-57.6*
CC(NC(=O)Nc1nnc(C(F)(F)F)s1)(C(F)(F)F)C(F)(F)F,?,i,13µM*,11.6µM*,-61.7*
COc1ccc2c(c1)[C@H]1[C@H](CO2)[C@H](c2ccccc2)[C@]2(C)C(=O)Nc3ccc(F)cc3C(=O)N12,?,?,?,?,-57.1*
COc1ccc(C(=O)NC(=S)Nc2ccc(N3CCCC3)cc2)cc1,2.1%,i,i,0.7%,-4.6
CC(=O)Nc1nc2ccccc2n1Cc1ccc(Cl)cc1,?,?,9.2µM*,2.7%,46.1
CCOc1ccc(S(=O)(=O)NCc2ccncc2)cc1,0.4%,0.651µM*,0.82µM*,6.7%,-11.8
CCN1CCN(c2nnc(-n3cccc3C(=O)NCc3ccccc3OC)s2)CC1,/,i,i,/,/
COc1ccc(C2Nc3ccccc3C(=O)N2NC(C)=O)c(OC)c1 (stereo not given),26.6%,i,i,-2.7%,32.1
Cc1ccc(NS(=O)(=O)c2ccc(NC(=O)c3ccc(Br)o3)cc2)c(C)c1,4.2%,18.4µM*,20.6µM*,?,-25.1
CC1=Nc2ccccc2N=C(NC(=O)c2ccccc2)C1c1ccc(Cl)cc1 (stereo not given),1.9%,i,?,1.7%,-58.2*
CCCCN1CCc2c1nc1ccc(Br)cc1c2N,0.7%,20.6µM*,i,5.4%,-96.2*
CCCOc1ccc(NC2=CC(=O)CC(C)(C)C2)cc1,-1.9%,i,i,22.4%,3.0
O=C(/C=C/c1ccc(F)cc1)N1CCCN(C(=O)/C=C/c2ccc(F)cc2)CC1,-3.8%,i,i,19.6%,-24.8
SMILES,SW480 rerep,KB-V1 MDR tox,KB-3-1 cytotox,MCF10A rereplic,IL-1B inflam inh
C[C@]12c3[nH]c4ccccc4c3CCN1C(=O)C(CC(=O)NCC13CC4CC(CC(C4)C1)C3)C[C@@H]2C(=O)N1CCCCC1 (stereo not given in full),17.1%,i,i,8.6%,-63.6*
CCCCSC(=S)NC1CCS(=O)(=O)C1 (stereo not given),?,i,i,23.1µM*,-98.2*
Cc1cccc(C#N)c1NC1=CC(=O)CC(C)(C)C1,2.7%,i,i,-1.2%,-3.1
COc1ccc(/C=N/NC(=O)c2nc(-c3ccccc3)cc(-c3ccccc3)n2)cc1OC,-3.1%,i,i,-7.7%,-50.2*
Cc1onc(-c2c(F)cccc2Cl)c1C(=O)Nc1cccc2nsnc12,16.4µM*,18.4µM*,18.4µM*,?,?
O=C(CSCc1cnn(-c2ccccc2)c1-n1cccc1)NCc1cccs1,-8.8%,i,i,1.8%,3.9
COc1cc(C2CC(=O)Nc3ccccc3S2)cc(OC)c1OC (stereo not given),5.2%,10.3µM*,i,?,12.0
CCCn1c(NCc2ccccc2NS(=O)(=O)c2ccc(C)cc2)nc2ccccc21,?,16.4µM*,?,10.3µM*,11.4
CC(C)N1C(=O)c2ccccc2NC(=O)C1C(=O)NCc1cccc(C(F)(F)F)c1 (stereo not given),/,i,i,/,6.4
Cc1ccccc1CN1c2ccccc2-c2nc(SCC(=O)c3ccccc3)ncc2S1(=O)=O,/,i,i,/,/
CCOc1ccccc1CNC(=O)Cn1ncn2nc(-c3cccs3)cc2c1=O,/,i,i,/,/
Cc1[nH]n(-c2ccccc2)c(=O)c1C(C[N+](=O)[O-])c1ccc(Cl)cc1 (stereo not given),16.4µM*,i,i,?,-13.7
COc1cc(NC(=O)c2cccs2)c(OC)cc1NC(=O)c1cccs1,-1.8%,i,i,10.6%,2.6
Cc1occc1C(=O)N/N=C/c1ccccc1[N+](=O)[O-],-13.8%,?,i,-1.5%,-0.6
O=C1C2C3c4ccccc4C(c4ccccc43)C2C(=O)N1Cc1ccccn1 (stereo not given),2.0%,i,i,5.1%,19.1
CC1=C(C(=O)N(C(C)C)C(C)C)CC(CC(=O)NCc2cccc3ccccc23)C(=O)N1Cc1ccc(F)cc1 (stereo not given),/,?,?,/,-67.7*
CC(C(=O)NCc1ccccc1)N(Cc1ccccc1Cl)C(=O)c1snc(C(N)=O)c1N (stereo not given),27.9%,i,i,?,-75.3*
Cc1ccc(C(=O)N2CCN(Cc3ccc4c(c3)OCO4)CC2)cc1S(=O)(=O)N1CCOCC1,-6.8%,16.4µM*,i,18.1%,-23.7
COC(=O)N/N=C(\C)c1ccc(C)c([N+](=O)[O-])c1,-2.2%,i,i,2.6%,-4.2
CC(C)CNC(=O)c1ccccc1NC(=O)Nc1ccccc1,-4.8%,i,i,10.8%,-5.7
O=C(c1ccc(S(=O)(=O)N2CCCC2)cc1)N1CCN(Cc2ccc3c(c2)OCO3)CC1,-4.0%,?,i,0.5%,-19.2
CC(C)C[C@H]1CN=C(Nc2ccccc2)N1CC1CCCC1,-5.4%,i,i,-0.9%,-20.7
Cc1cc2sc3nc(=O)n(-c4ccccc4)c(=O)n3c2cc1C,-2.8%,i,i,0.2%,-2.6
CCOC(=O)C(CC)Sc1nnc2n1C(C)(C)Cc1ccccc1-2 (stereo not given),1.0%,16.4µM*,i,16.2%,-1.2
